The results in this text go back to PubChem BioAssay.

Each structure is given as a SMILES string. The source made the active and inactive calls. Unless noted, no rule for the calls is given here.

The subject of assay [1] is Wnt5a (protein binding on small-molecule microarray). The assay is described as follows: Wnt5a binders on small-molecule microarray, primary screen, biophysical, 635/667 nm fluorescence (AID 1142).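 Also: fluorescence read at 667 nm with signal to noise per printed feature.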 The conditions noted are these: 635 nm fluorescence, higher = more signal.
Assay [2] is described as follows: cell viability in Huh7 cells, primary screen, cytotoxicity control for HCV replication inhibitor project, CellTiter-Glo luminescence, basal, 48 h (AID 1143).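 Also: Huh7 hepatoma cells carrying a hepatitis C replication reporter with no stimulus; test concentration not given here.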 The conditions noted are these: Huh7 HCV replicon, higher = more signal, called active from +8 up or from −8 down.
Assay [3] is described as follows: P. aeruginosa biofilm formation inhibitors, primary screen, PAO1 strain, BacTiter-Glo luminescence, LB-PBS (AID 1144). The conditions noted are these: 12 h, higher = more signal.
Assay [4] is described as follows: CREB reporter modulators without forskolin, primary screen, cell-based, PC12, CRE-LacZ reporter, unstimulated (AID 1145). The conditions noted are these: no forskolin, luminescence, 4.5 h, higher = more signal, called active from +8 up or from −8 down.
Assay [5] is described as follows: CREB reporter modulators under forskolin, primary screen, cell-based, PC12, CRE-LacZ reporter, forskolin-stimulated (AID 1146).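 Also: PC12 cells with 6xCRE LacZ reporter stimulated by forskolin 10 µM; beta-galactosidase reporter signal reflecting CREB driven transcription.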 The conditions noted are these: luminescence, 4.5 h, higher = more signal, called active from +8 up or from −8 down.
For assay [6], the target named is Streptavidin (Streptomyces avidinii) (UniProt P22629). The assay can be described thus: streptavidin binders on small-molecule microarray, primary screen, artefact control for SMM compound annotation, biophysical, 635/667 nm fluorescence (AID 1147).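 Also: signal reflects streptavidin binding to arrayed compounds as a control protein.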 To be noted: streptavidin binding, higher = more signal.
The nature of assay [7]: small-molecule binders of probe aInhba, primary screen, biochemical, small-molecule microarray, 635/667 nm fluorescence (AID 1148).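 Also: score merges 667nm spot fluorescence with signal-to-noise for antibody binding to printed compounds.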 To be noted: higher = more signal.
Assay [8] concerns the target Torsin-1A (Homo sapiens) (UniProt O14656). The assay is described as follows: torsin A binders from cell lysate, primary screen, small-molecule microarray, wild-type, 635/667 nm (AID 1149). The conditions noted are these: COS7 hTOR1A-WT lysate, 635 nm fluorescence, higher = more signal.
The target is the same in assay [9]. The assay can be described thus: small-molecule binders of mutant TOR1A in lysate, primary screen, cell lysate, small-molecule microarray, COS7 lysate, 635/667 nm fluorescence (AID 1150).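 Also: score pools 667 nm emission and signal to noise measuring lysate protein binding.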 To be noted: COS7 hTOR1A mutant lysate, 635 nm fluorescence, higher = more signal.
Assay [10] relates to Sonic hedgehog protein (Shh). The assay can be described thus: small-molecule binders of Shh protein, primary screen, biochemical, small-molecule microarray, 635/667 nm fluorescence (AID 1151).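 Also: Shh protein binding to compounds spotted on small-molecule microarray slides; score combines spot fluorescence intensity with signal-to-noise across triplicate slides.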 To be noted: small-molecule microarray binding, 635 nm fluorescence; higher = more signal.
Assay [11] in a line: E. coli DRC41 culture turbidity changes, primary screen, E. coli filamentation inducer project, strain DRC41, OD650, 48 h (AID 1152).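 Also: E. coli MC1000 strain DRC41 lacking acrAB efflux pump and sulA.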 The conditions noted are these: E. coli DRC41 (acrAB sulA), higher = more signal, called active from +8 up or from −8 down.
Assay [12] is described as follows: small-molecule binders of probe aLefty1, primary screen, biochemical, small-molecule microarray, 635/667 nm fluorescence (AID 1153).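 Also: score merges spot fluorescence with signal-to-noise ratio from the scanned slide images.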 To be noted: higher = more signal.
Assay [13] is described as follows: PSAC antagonists in infected red cells, primary screen, cell-based, P. falciparum Indochina, OD700, 1 h (AID 1154). The conditions noted are these: P. falciparum Indochina infected RBC osmotic lysis, higher = more signal, called active from +8 up or from −8 down.
Assay [14] is described as follows: PSAC antagonists in infected red cells, primary screen, cell-based, P. falciparum Indochina, OD700, 2 h (AID 1155).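 Also: lysis reports solute entry through the parasite surface anion channel PSAC; channel blockers reduce lysis of infected cells.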 To be noted: P. falciparum Indochina infected erythrocytes, osmotic lysis OD700; higher = more signal, called active from +8 up or from −8 down.
The nature of assay [15]: osmotic lysis modulators in infected erythrocytes, primary screen, PSAC antagonist project, cell-based, P. falciparum Indochina, OD700, 3 h (AID 1156). The conditions noted are these: higher = more signal, called active from +8 up or from −8 down.
Assay [16] is described as follows: PSAC antagonists in infected red cells, primary screen, cell-based, P. falciparum Indochina, OD700, 18 h (AID 1157). The conditions noted are these: P. falciparum Indochina infected erythrocytes, osmotic lysis OD700, 18 h; higher = more signal, called active from +8 up or from −8 down.
A short description of assay [17]: modulators of S6 phosphorylation in cells, primary screen, cell-based, A549, cytoblot, luminescence, serum-stimulated (AID 1158).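 Also: serum-stimulated A549 lung adenocarcinoma cells; signal is phosphorylated S6 detected by cytoblot immunostaining with HRP secondary.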 The conditions noted are these: A549 phospho-S6 cytoblot, 5 h, higher = more signal.
Assay [18] deals with NADPH oxidase 2 (Homo sapiens) (UniProt P04839). The assay is described as follows: NOX2-dependent H2O2 signal modulators, primary screen, NOX inhibitor project, cell-based, HEK293-NOX2, PMA-stimulated, Amplex Red fluorescence (AID 1159). Also: test concentration not given here. To be noted: 45 min, higher = more signal, called active from +8 up or from −8 down.
The target of assay [19] is NADPH oxidase 4 (Homo sapiens) (UniProt Q9NPH5). The assay can be described thus: NOX4-dependent H2O2 signal modulators, primary screen, NOX inhibitor project, cell-based, HEK293-NOX4, tetracycline-induced, Amplex Red fluorescence (AID 1160). The conditions noted are these: 45 min, higher = more signal, called active from +8 up or from −8 down.
Assay [20] addresses NADPH oxidase 5 (Homo sapiens) (UniProt Q96PH1). The assay can be described thus: NOX5-dependent H2O2 signal modulators, primary screen, NOX inhibitor project, cell-based, HEK293-NOX5, Amplex Red fluorescence (AID 1161). The conditions noted are these: HEK293-NOX5, ionomycin, 45 min, higher = more signal.

Chain of NADPH oxidase 4 (Homo sapiens) (Q9NPH5 whole entry, looked up): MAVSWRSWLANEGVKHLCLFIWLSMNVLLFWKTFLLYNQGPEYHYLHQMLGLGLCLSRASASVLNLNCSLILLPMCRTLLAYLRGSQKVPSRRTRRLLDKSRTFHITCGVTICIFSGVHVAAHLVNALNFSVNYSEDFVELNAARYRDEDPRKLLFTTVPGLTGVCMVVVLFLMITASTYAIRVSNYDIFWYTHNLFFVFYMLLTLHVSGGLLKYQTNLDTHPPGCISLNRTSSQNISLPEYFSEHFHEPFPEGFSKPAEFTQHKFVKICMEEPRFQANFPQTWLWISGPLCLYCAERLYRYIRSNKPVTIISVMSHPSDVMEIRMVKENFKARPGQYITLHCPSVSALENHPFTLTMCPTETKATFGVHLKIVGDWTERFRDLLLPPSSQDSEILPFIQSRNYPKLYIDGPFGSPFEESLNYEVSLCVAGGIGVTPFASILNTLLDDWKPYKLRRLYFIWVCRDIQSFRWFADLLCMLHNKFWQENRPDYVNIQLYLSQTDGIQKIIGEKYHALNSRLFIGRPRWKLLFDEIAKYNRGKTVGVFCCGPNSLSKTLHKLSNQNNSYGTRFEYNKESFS
Chain of Torsin-1A (Homo sapiens) (O14656 whole entry, looked up): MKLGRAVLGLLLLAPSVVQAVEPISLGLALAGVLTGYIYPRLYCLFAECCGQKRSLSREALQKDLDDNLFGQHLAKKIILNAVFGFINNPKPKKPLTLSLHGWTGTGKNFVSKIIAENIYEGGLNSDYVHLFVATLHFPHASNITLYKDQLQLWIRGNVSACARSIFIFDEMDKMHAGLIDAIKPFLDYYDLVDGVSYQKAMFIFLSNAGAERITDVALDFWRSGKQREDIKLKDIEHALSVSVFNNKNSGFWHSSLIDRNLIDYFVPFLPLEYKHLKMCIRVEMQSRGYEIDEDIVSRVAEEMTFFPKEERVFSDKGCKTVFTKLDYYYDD
Chain of NADPH oxidase 5 (Homo sapiens) (Q96PH1 whole entry, looked up): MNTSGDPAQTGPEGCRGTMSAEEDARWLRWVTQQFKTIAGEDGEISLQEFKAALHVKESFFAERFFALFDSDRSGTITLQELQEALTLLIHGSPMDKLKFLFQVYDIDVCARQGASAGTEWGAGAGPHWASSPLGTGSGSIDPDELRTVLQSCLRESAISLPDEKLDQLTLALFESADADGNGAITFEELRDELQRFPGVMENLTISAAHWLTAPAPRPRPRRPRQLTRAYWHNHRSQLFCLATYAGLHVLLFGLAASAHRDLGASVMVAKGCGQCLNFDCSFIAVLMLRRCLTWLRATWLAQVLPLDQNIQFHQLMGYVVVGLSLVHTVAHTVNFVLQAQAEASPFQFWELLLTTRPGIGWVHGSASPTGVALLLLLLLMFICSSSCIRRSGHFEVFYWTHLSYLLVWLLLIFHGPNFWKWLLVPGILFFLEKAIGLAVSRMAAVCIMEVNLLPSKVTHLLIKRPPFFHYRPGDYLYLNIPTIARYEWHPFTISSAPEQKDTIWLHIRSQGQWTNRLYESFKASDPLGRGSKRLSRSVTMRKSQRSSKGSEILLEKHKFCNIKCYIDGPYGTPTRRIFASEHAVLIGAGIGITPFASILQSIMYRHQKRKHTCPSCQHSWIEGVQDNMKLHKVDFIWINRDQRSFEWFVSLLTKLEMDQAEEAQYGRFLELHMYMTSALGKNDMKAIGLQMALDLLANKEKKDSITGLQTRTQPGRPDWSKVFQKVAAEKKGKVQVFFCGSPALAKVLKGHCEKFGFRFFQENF
Chain of Streptavidin (Streptomyces avidinii) (P22629 whole entry, looked up): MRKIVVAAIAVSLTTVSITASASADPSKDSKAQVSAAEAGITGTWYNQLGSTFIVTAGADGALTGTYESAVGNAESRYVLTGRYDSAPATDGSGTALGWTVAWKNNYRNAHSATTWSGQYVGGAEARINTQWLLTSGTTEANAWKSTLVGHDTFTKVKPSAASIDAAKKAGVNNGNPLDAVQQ
Chain of NADPH oxidase 2 (Homo sapiens) (P04839 whole entry, looked up): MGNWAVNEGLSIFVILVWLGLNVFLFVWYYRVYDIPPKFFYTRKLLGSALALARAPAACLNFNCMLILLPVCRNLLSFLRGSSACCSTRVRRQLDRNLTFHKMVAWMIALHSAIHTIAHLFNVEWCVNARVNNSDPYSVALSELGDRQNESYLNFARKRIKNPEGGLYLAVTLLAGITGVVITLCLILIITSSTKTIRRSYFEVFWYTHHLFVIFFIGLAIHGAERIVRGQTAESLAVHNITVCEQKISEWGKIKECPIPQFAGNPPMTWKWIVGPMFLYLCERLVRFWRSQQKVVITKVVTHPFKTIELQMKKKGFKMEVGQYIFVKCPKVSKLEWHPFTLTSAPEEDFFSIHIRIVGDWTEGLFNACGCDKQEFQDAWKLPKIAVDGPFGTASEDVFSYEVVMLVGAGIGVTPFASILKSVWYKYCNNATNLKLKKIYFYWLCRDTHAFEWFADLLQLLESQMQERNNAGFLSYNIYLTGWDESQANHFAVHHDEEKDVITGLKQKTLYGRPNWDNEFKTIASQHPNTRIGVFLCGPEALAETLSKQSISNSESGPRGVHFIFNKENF

Turning to `O=C1O[C@@H](c2ccccc2)[C@@H](c2ccccc2)N2[C@@H](c3ccccc3OCCO)[C@]3(C(=O)Nc4ccccc43)[C@@H](C(=O)O)[C@H]12`, the composite z-score in [1] was 0.205; in assay [6] it was 1.38; in assay [7], -0.103; with Torsin-1A (Homo sapiens) [8], 0.332; in the assay with Torsin-1A (Homo sapiens) [9] it was 1.14; in assay [10], 0.0546. The composite z-score in [12] was -0.518. The z-score in assay [2] was -0.99 (inactive); in assay [3] it was -0.0695 (inactive); in assay [4] it was 0.568 (inactive); in assay [5] it was 2.62 (inactive); in [11], -0.749 (inactive); in assay [13], 0.749 (inactive). The z-score is 0.745 (inactive) in assay [14]; -1.6 (inactive) in assay [15]; 0.761 (inactive) in assay [16]; 0.128 in assay [17]; 2.66 (inactive) in assay [18]; 0.516 (inactive) in [19]. The compound further came in with a z-score in assay [20] of 1.24.
On to `O=C1C2C=CC(C(O)COCc3ccccc3)N(Nc3ccc([N+](=O)[O-])cc3)C2C(=O)N1c1ccccc1` (stereo not given), for which the composite z-score is 0.43 in assay [1]; 0.464 in assay [6]; 0.0743 in assay [7]; 0.272 in the assay with Torsin-1A (Homo sapiens) [8]; 0.165 with Torsin-1A (Homo sapiens) [9]; 0.57 in assay [10]. In assay [12], this compound gave a composite z-score of 0.447. For the same compound, the z-score was -3 (inactive) in assay [2]; -1.83 (inactive) in [3]; -0.275 (inactive) in assay [4]; 0.788 (inactive) in assay [5]; 0.383 (inactive) in assay [11]; 9.2 (active) in assay [13]. Moreover, the z-score was 0.581 (inactive) in assay [14]; -0.214 (inactive) in assay [15]; -0.809 (inactive) in assay [16]; 0.213 in assay [17]; -0.51 (inactive) in assay [18]; -0.338 (inactive) in assay [19]. Further, the z-score in assay [20] turned out to be 0.629.
Take `CCCC[C@H]1C[C@@H]1[C@@H]1N(P(=O)(c2ccccc2)c2ccccc2)C[C@@](O)(c2ccccc2)CC12CC2`: the composite z-score in assay [1] is -0.0443; in assay [6] it was 1.15; in assay [7], 0.108; with Torsin-1A (Homo sapiens) [8], -0.318; in the assay with Torsin-1A (Homo sapiens) [9], 0.409; in assay [10], -1.02. In addition, the composite z-score in assay [12] was 0.404. Besides, the z-score in assay [2] is -3.13 (inactive); in assay [3], 0.922 (inactive); in assay [4], -0.185 (inactive); in [5], 1.18 (inactive); in assay [11], -1.84 (inactive); in assay [13], 2.07 (inactive). The z-score in assay [14] is 1.07 (inactive); in assay [15], 0.425 (inactive); in assay [16] it was 1.55 (inactive); in assay [17], -0.443; in [18], -0.476 (inactive); in assay [19], -0.925 (inactive). In [20], the z-score was -2.1.
Consider `C[N+](C)(C)CCCC[C@@H]1NC(=O)[C@@H]2C[C@H](C(=O)NCCCCCCNC(=O)CS)[C@H](c3ccc(O)cc3)N2C1=O`, for which the composite z-score is -0.387 in [1]; 0.553 in assay [6]; -0.0963 in [7]; 0.296 in the assay with Torsin-1A (Homo sapiens) [8]; 0.461 with Torsin-1A (Homo sapiens) [9]; 0.586 in [10]. Further, the composite z-score in [12] is -0.101. Besides, the z-score was -0.195 (inactive) in assay [2]; -0.421 (inactive) in assay [3]; 0.0165 (inactive) in assay [4]; 1.45 (inactive) in assay [5]; -0.432 (inactive) in [11]; 2.2 (inactive) in assay [13]. The z-score in assay [14] is 0.244 (inactive); in assay [15] it was -3.26 (inactive); in [16], -0.114 (inactive); in assay [17], -0.489; in assay [18], 0.614 (inactive); in assay [19], 0.449 (inactive). The compound also displayed a z-score in [20] of 0.0101.
